An excerpt weighted towards active compounds, which were near 19% of everything screened.
DT40 TDP1 CPT = DT40-hTDP1 cell growth loss with CPT; chicken DT40 Tdp1-/-;hTDP1 cells + 20 nM CPT, ATP luminescence, 48 h; Potency, µM (titrated, usually from 46.2 µM), usual class: inhibitors; hit rate 12% among 420,000; AID 686979; also: nearly all actives have a fitted effect of over 55% in size
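Cell growth measured by CellTiter-Glo luminescence after a minimum 48 h, 37 C compound exposure with 20 nM CPT in Tdp1-knockout DT40 cells stably expressing hTDP1, seeded 400/well; qHTS titration format.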
HepG2 viability = HepG2 cytotoxicity, counter-screen for TGF-b inhibitors | HepG2 CAGA-GFP viability, ATP luminescence, 18 h | Potency, µM (top dose mostly 46.1 µM), actives largely listed as cytotoxic | hit rate 0.76% among 410,000
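CellTiter-Glo luminescence gave cytotoxicity after 18 hours at 37 degrees C. The cells were HepG2 CAGA-GFP in 1% FBS DMEM, stimulated with 500 pg/mL TGF-beta after compound addition. %Activity was normalised to no-cell wells (complete cell-killing) and DMSO (no toxicity), and curves were fitted and classified.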
TDP1 inh = blocks human tyrosyl-DNA phosphodiesterase 1; Q9NUW8; recombinant TDP1, AlphaScreen DNA substrate cleavage; Potency, µM (titrated, usually from 130 µM), hits mostly inhibitors; hit rate 0.28% among 350,000; AID 485290; also: nearly all actives have a fitted effect of over 40% in size
Target sequence (Q9NUW8 whole entry, looked up): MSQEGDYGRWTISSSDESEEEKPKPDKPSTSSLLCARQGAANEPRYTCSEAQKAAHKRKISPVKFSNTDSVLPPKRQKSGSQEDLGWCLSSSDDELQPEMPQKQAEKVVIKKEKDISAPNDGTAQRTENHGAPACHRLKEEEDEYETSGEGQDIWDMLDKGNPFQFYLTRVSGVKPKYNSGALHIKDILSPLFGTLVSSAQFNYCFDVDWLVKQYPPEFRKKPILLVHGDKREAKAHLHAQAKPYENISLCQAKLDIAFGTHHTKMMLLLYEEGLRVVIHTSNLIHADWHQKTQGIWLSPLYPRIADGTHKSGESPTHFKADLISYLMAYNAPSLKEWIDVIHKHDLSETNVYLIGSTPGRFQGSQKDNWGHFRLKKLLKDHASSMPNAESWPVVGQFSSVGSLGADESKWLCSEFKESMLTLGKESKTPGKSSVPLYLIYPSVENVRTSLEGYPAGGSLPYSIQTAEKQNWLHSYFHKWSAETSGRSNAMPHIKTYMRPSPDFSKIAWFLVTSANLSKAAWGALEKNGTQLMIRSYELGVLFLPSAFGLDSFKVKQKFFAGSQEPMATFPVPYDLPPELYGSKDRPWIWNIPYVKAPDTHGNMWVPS
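Compounds were preincubated with Tdp1 (1 nM final) for 15 min at room temperature before substrate (15 nM final) started a 5 min reaction; beads (10 ug/ml final) were then added for 10 min before AlphaScreen detection.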
TDP1 cell noCPT = qHTS for Inhibitors of human tyrosyl-DNA phosphodiesterase 1 (TDP1): qHTS in cells in absence of CPT | DT40 Tdp1-/- hTDP1 cells, no CPT, ATP luminescence, 48 h | Potency, µM (titrated, usually from 46.2 µM), actives largely listed as inhibitors | hit rate 15% among 420,000 | AID 686978, 2013; also: nearly all actives have a fitted effect of over 55% in size
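Camptothecin absent (DMSO only). Human TDP1-complemented DT40 knockout cells, 400 cells/well, 37 °C for minimum 48 hr; ATP measured via CellTiter-Glo, 30 min dark incubation, luminescence.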
TGFb inhibitor = TGF-b pathway inhibition. Potency, µM (highest dose often 46.1 µM), most hits filed as inhibitors. HepG2 CAGA-GFP TGF-b/SMAD3 reporter, GFP fluorescence, 18 h; TGF-beta stimulated, 500 pg/mL final. hit rate 1.2% among 410,000; also: nearly all actives have a fitted effect of over 65% in size
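Read-out: total well GFP (ex488/em500-530) summed from mean per-cell fluorescence. Cells: HEPG2 CAGA-GFP, 1% FBS DMEM, 18 h at 37 degrees C with 500 pg/mL final TGF-beta. Unstimulated wells served as the full-inhibition control; stimulated DMSO wells = 0%.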
IL1B secr inh = inflammasome signaling inhibition, IL-1 beta readout | THP-1 LPS/ATP IL-1B secretion, AlphaLISA, 16 h; stronger effect = lower value | activity change, % at 57.5 µM | hit rate 4.7% among 360,000 | AID 743279; in the data active = activity change below about -50%; inconclusive = mostly about -30% to -49%
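THP-1 cells pretreated 1 hr with compounds (up to 57.5 uM final), then stimulated with LPS (250 ng/mL final) plus ATP (1.25 mM final); secreted IL-1B measured by AlphaLISA after 16 hr, decreased signal indicating inhibition.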
Large screens that a line does not name were inactive. Unless noted, calls follow the shape of the dose curve; as a rule, active = well fitted curve in the direction sought with a large enough effect; inconclusive = small, poorly fitted or top-dose-only effect, or another doubt; inactive = no such curve, though single readings can be large; an effect the other way counts as inactive or inconclusive.

CCCOc1ccc(C(=O)NNC(=S)NC(=O)c2ccccc2)cc1	DT40 TDP1 CPT inconclusive, TDP1 cell noCPT 16µM (no result: TDP1 inh)
CC(C)COP(=O)(OCC(C)C)C(O)c1ccc(F)cc1 (centres undefined)	none
COc1ccc(Cl)cc1NC(=O)CN(c1cccc(C)c1C)S(=O)(=O)c1ccccc1	DT40 TDP1 CPT 23.1µM, TDP1 cell noCPT 23.1µM (no result: TDP1 inh, IL1B secr inh)
N=c1sc2ccccc2n1-c1ccccc1	DT40 TDP1 CPT inconclusive, TDP1 cell noCPT 26µM, TGFb inhibitor inconclusive
CN(C)c1ccc(N=Nc2ccc(S(=O)(=O)O)cc2)cc1	none (no result: TDP1 inh, IL1B secr inh)
Cc1ccsc1/C=N\NC(=O)Cn1nnc2ccccc21	DT40 TDP1 CPT inconclusive, TDP1 cell noCPT 18µM
O=C(c1ccccc1Cl)N1N=C(c2ccc(Br)cc2)CC1c1nc2ccccc2[nH]1 (centres undefined)	DT40 TDP1 CPT inconclusive, TDP1 cell noCPT 16.4µM, IL1B secr inh -67.2
COc1ccc(/C(C)=N/NC(=O)CNC(=O)c2ccncc2)c(OC)c1	none
COc1ccc(-c2cc(-c3ccc(F)cc3)nc3c2COc2ccc(F)cc2-3)cc1	DT40 TDP1 CPT inconclusive, TDP1 cell noCPT inconclusive (no result: IL1B secr inh)
COc1ccc2nc(NC(=O)c3nc(S(=O)(=O)Cc4ccc(C)cc4)ncc3Cl)sc2c1	DT40 TDP1 CPT 1.6µM, TDP1 cell noCPT 2.3µM, TGFb inhibitor 4.5µM (no result: IL1B secr inh)
COc1ccc(-c2c(C)nn3c(C(F)(F)F)cc(C)nc23)cc1OC	TDP1 cell noCPT inconclusive (no result: IL1B secr inh)
Cc1cccc(NS(=O)(=O)c2ccc3c(c2)CC(C)N3C(=O)C2CCC2)c1C (centres undefined)	DT40 TDP1 CPT inconclusive, TDP1 cell noCPT 18µM, TGFb inhibitor inconclusive (no result: IL1B secr inh)
CC(=O)Nc1ccc(NC(=O)c2ccnn2C)cc1	none (no result: TDP1 inh)
COCCn1c(SCc2ccc(Cl)cc2)nc2c1c(=O)[nH]c(=O)n2C	TDP1 cell noCPT inconclusive (no result: TDP1 inh)
COc1ccc(N2CCN(C(=O)c3cn(C)c(=O)c4c3c3ccccc3n4C)CC2)cc1	DT40 TDP1 CPT inconclusive, TDP1 cell noCPT 15µM
Cc1csc2ncnc(NC3CCN(Cc4ccccc4)CC3)c12	DT40 TDP1 CPT 1µM, TDP1 cell noCPT 0.65µM, IL1B secr inh inconclusive
CC(C)Cc1nc2sc3c(c2c(=O)n1N)CC(C)(C)OC3	DT40 TDP1 CPT 18µM, TDP1 cell noCPT 10µM
O=C(Nc1nc2ccccc2n1CCN1CCCCC1)C1CCCCC1	DT40 TDP1 CPT inconclusive, TDP1 cell noCPT inconclusive
COc1ccc(N2CCN(C(=O)c3cn(C4CCCC4)c(=O)c4c3c3ccccc3n4C)CC2)cc1	DT40 TDP1 CPT 16µM, TDP1 cell noCPT 16µM, TGFb inhibitor inconclusive
O=[N+]([O-])c1cc(C(F)(F)F)ccc1N/N=C/c1cc2ccccc2nc1Cl	none (no result: DT40 TDP1 CPT, HepG2 viability, TDP1 cell noCPT, TGFb inhibitor, IL1B secr inh)
Nc1c(C(=O)Nc2ccc(S(=O)(=O)N3CCCC3)cc2)sc2nc3ccc(OC(F)(F)F)cc3cc12	DT40 TDP1 CPT 9.2µM, HepG2 viability 1.8µM, TDP1 cell noCPT 18µM, IL1B secr inh -97
COc1cc(/C=C2/SC(=S)N(Cc3ccccc3)C2=O)cc(Cl)c1O	DT40 TDP1 CPT 16µM, TDP1 cell noCPT 13µM (no result: TDP1 inh)
C(=NN=C(NN=Cc1cccs1)NN=Cc1cccs1)c1cccs1	DT40 TDP1 CPT 5.2µM, TDP1 cell noCPT 2.9µM (no result: TDP1 inh)
COc1ccc(Cc2noc(CN3CCC(c4ccncc4)CC3)n2)cc1OC	DT40 TDP1 CPT 21µM, TDP1 cell noCPT 23µM (no result: TDP1 inh)
Cc1ccc(CCNC(=O)c2nn(C)c3c2CS(=O)(=O)c2ccccc2-3)cc1	DT40 TDP1 CPT inconclusive, TDP1 cell noCPT inconclusive
CCOC(=O)C1CCN(C(=O)CN2c3ccc(C(C)C)cc3-c3ccccc3S2(=O)=O)CC1	DT40 TDP1 CPT 21µM, TDP1 cell noCPT inconclusive (no result: IL1B secr inh)
COc1ccc(-c2onc(C)c2-c2ccccc2)c(O)c1	DT40 TDP1 CPT inconclusive, TDP1 cell noCPT 18.4µM
O=S1(=O)c2ccc(Br)cc2N2CC[C@H](C2)N1Cc1ccc(Cl)cc1	DT40 TDP1 CPT 1.3µM, TDP1 cell noCPT 1.6µM (no result: TDP1 inh)
O=C(/C=C/c1ccc2ccccc2n1)c1cc(Br)ccc1O	DT40 TDP1 CPT 12µM, TDP1 cell noCPT inconclusive
O=C1/C(=C/c2cccc3ccccc23)CCCc2ccccc21	IL1B secr inh inconclusive
Cc1ccc(-c2nnn(CC(=O)N(c3ccccc3F)C(C(=O)NC3CCCC3)c3ccco3)n2)o1 (centres undefined)	DT40 TDP1 CPT 29µM, TDP1 cell noCPT 16µM
O=c1c(O)c(-c2ccc(O)cc2)oc2cc(O)cc(O)c12	DT40 TDP1 CPT inconclusive, TDP1 cell noCPT inconclusive
CCn1c(NC(=S)Nc2ccccc2)nc2ccccc21	DT40 TDP1 CPT 5.2µM, TDP1 cell noCPT 4.6µM
COc1ccc(NC(=O)CSc2ccc(-c3sc(C)nc3C)nn2)cc1	TDP1 cell noCPT inconclusive
Cc1cccc(-c2nc3ccccc3n2Cc2ccccc2)c1	DT40 TDP1 CPT inconclusive, TDP1 cell noCPT 5.2µM, TGFb inhibitor inconclusive (no result: IL1B secr inh)
CCc1sc(C(C2C(=O)CC(C)(C)CC2=O)C2C(=O)CC(C)(C)CC2=O)cc1[N+](=O)[O-]	DT40 TDP1 CPT 4.11µM, TDP1 cell noCPT 5.17µM, TGFb inhibitor inconclusive, IL1B secr inh -247.5
CCOC(=O)C1=CNS(=O)(=O)NC1c1cccc(O)c1 (centres undefined)	none (no result: TDP1 inh)
CCN(C[C@H]1N[C@@](Cc2ccccc2)(C(=O)OC)[C@H]2C(=O)N(Cc3ccccc3)C(=O)[C@@H]12)C(=O)C1CCCCC1	DT40 TDP1 CPT inconclusive, TDP1 cell noCPT 13µM
Cc1csc(NC(=O)CSCc2c(C)noc2C)n1	none (no result: TDP1 inh)

Screening results deposited in PubChem by National Center for Advancing Translational Sciences (NCATS).
